Shiga toxin inh: inhibitors of Shiga toxin in Vero cells; Vero cells, Shiga toxin protein synthesis inhibition reporter; inhibition, % at 38.7 µM; 290,000 tested, 9.2% active; AID 2315; in the data active means inhibition mostly above about 28%, no sharp cut-off; inactive means mostly below about 43%
HCMV antiviral: blocks human cytomegalovirus replication; HFF cells, HCMV-luciferase reporter, 72 h; stronger effect = lower value; activity change, negative = inhibition, % at 57.5 µM; 410,000 tested, 4.5% active; in the data active means activity change below about -60%; inconclusive means no clear call, values can overlap the other calls; inactive means above about -39%
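Luciferase read-out from HCMV-luciferase-infected HFFs (MOI 1 PFU/cell) 72 h post infection at 37C; compounds added after 16 h cell attachment; activity normalized between buffer-only basal and Salinomycin (10uM) inhibitor controls.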
HCV inhibitor: inhibitors of hepatitis C virus infection | 340,000 tested, 3.4% active | Potency, µM (titrated, usually from 41.8 µM), hits mostly inhibitors | Huh7.5.1 HCVcc-Cre infection, luciferase reporter, 44 h | AID 651820
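Luciferase read-out (15 sec integration) after a 15 min room-temperature substrate step quantifies HCVcc-Cre infection. Cells, 1,000 per well, had compound added 4 h post-plating, then virus at ~0.5 moi, and were cultured 44 h.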
Cycloheximide cs: counter-screen for Shiga toxin inhibitors: cycloheximide protein synthesis inhibition; max response, %; cell reporter, cycloheximide protein synthesis inhibition counterscreen; 300,000 tested, 12% active; in the data active means max response mostly above about 13%, no sharp cut-off; inactive means mostly below about 14%; further: read at 38.3 µM for the half of the compounds with a filed dose
Pf growth 48h: P. falciparum growth inhibition at 48 hours (one generation); Potency, µM (series often up to 28.7 µM), actives largely listed as inhibitors; 310,000 tested, 5.9% active; P. falciparum luciferase growth in erythrocytes, 48 h; AID 504832
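Growth was read as firefly luciferase luminescence after a 48 h, 37 C, 5% CO2 exposure of compounds to reporter-bearing P. falciparum cultures (0.1% parasitemia, 2% hematocrit final) in Albumax-supplemented RPMI 1640.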
Pf growth 96h: P. falciparum growth inhibition at 96 hours; Potency, µM (doses to about 28.7 µM), usual class: inhibitors; P. falciparum luciferase reporter growth, 96 h; 320,000 tested, 6.9% active; AID 504834
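Infected RBCs, 2% Hct / 0.05% parasitemia final; luciferase-reporter P. falciparum; cpd 96 h, 37 C, 5% CO2; luciferase detection reagent; luminescence.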
Large screens that a line does not name were inactive. Only some compounds are listed: those with a hit (about 21% of all), similar ones and a draw of the others. Unless noted, the call rests on the fitted dose curve; in most records, active means well fitted inhibition curve with a large enough effect; inconclusive means small, poorly fitted or top-dose-only effect, or another doubt; inactive means no such curve, though single readings can be large or run the other way.

O=C(NCc1cccs1)C(=O)NCC(c1ccco1)N1CCN(c2ccccc2F)CC1 (centres undefined)	HCV inhibitor 11µM, Pf growth 96h inconclusive
CCOCCCNC(=O)C(c1ccccc1)N(Cc1cccs1)C(=O)c1ccc(NC(C)=O)cc1 (centres undefined)	none (no result: Shiga toxin inh, HCV inhibitor, Cycloheximide cs, Pf growth 48h, Pf growth 96h)
COc1cc(NC(=O)CSc2nnnn2Cc2ccccc2)cc(OC)c1	none
Cc1ccccc1OCC(=O)Nc1ccc2c(c1)Cc1ccccc1-2	Pf growth 48h inconclusive, Pf growth 96h inconclusive
CCCCN1C(N)=NC[C@@H]1Cc1ccc(O)cc1	Pf growth 48h 10µM, Pf growth 96h 4.1µM
Cc1nc(SCC(=O)N(C)C2CCS(=O)(=O)C2)c(C#N)c(C)c1C (centres undefined)	none (no result: Shiga toxin inh, Cycloheximide cs)
COc1ccc(-n2c(SCC(=O)Nc3cc(C(=O)O)ccc3C)nc3ccccc3c2=O)cc1Cl	Pf growth 48h inconclusive, Pf growth 96h inconclusive
COCCn1nnnc1C(c1cccs1)N1CCN(c2ccccc2)CC1 (centres undefined)	Pf growth 96h inconclusive
CCOc1ccc(/C=C/C(=O)Nc2sc3c(c2C(=O)OC)CCC3)cc1	none (no result: Shiga toxin inh, HCV inhibitor, Cycloheximide cs, Pf growth 48h, Pf growth 96h)
CSc1cnn(CCC#N)c(=O)n1	none (no result: Shiga toxin inh, HCV inhibitor, Cycloheximide cs, Pf growth 48h, Pf growth 96h)
COc1ccc(/C=N/NC(=O)c2cccnc2)cc1	Shiga toxin inh 121.0, Cycloheximide cs 31.5 (no result: Pf growth 48h)
Clc1cccc(/C=N/Nc2nnc(Cl)c3ccccc23)c1	Shiga toxin inh 62, Pf growth 48h inconclusive, Pf growth 96h inconclusive
Cc1csc(NC(=O)CSc2nnnn2C)n1	Shiga toxin inh 53, Cycloheximide cs 25, Pf growth 96h 9.3µM
Cc1[nH]ccc(=O)c1Oc1ncc(C(F)(F)F)cc1Cl	none
COc1ccccc1NC(=O)c1csc2c1CCC(C)C2 (centres undefined)	Shiga toxin inh 67, HCMV antiviral inconclusive, Cycloheximide cs 51, Pf growth 96h inconclusive
Cc1ccccc1C(=O)O/N=C(\N)c1ccc([N+](=O)[O-])cc1	Cycloheximide cs 31.8, Pf growth 96h inconclusive (no result: Shiga toxin inh)
Cc1cccc(C(=O)OCCN2CCOCC2)c1	Shiga toxin inh 41, Cycloheximide cs 26
CCOC(=O)c1ccc(-c2c(C(=O)OCC)oc3cc(O)c(CC)cc3c2=O)o1	HCV inhibitor inconclusive, Pf growth 48h 10µM, Pf growth 96h inconclusive
O=C(c1ccccc1Nc1ccc(SC(F)F)cc1)N1CCCCCC1	HCMV antiviral -101.2, HCV inhibitor inconclusive, Pf growth 48h inconclusive, Pf growth 96h inconclusive
COc1cc(OC)c(OC)cc1CNc1sc2c(c1C(=O)Nc1ccccc1OC)CCC2	none (no result: Shiga toxin inh, HCV inhibitor, Cycloheximide cs, Pf growth 48h, Pf growth 96h)
COc1cccc(CNC(=O)c2ccc3oc(=O)n(Cc4ccccc4)c3c2)c1	none (no result: Shiga toxin inh, HCV inhibitor, Cycloheximide cs, Pf growth 48h, Pf growth 96h)
CC(CC1CC(C)(C)OC1=O)C(=O)Nc1ccc([N+](=O)[O-])cc1 (centres undefined)	Pf growth 48h inconclusive, Pf growth 96h 1.7µM
COc1cccc(OCC(O)CN2CCN(CCN3C(=O)c4cccc5cccc(c45)C3=O)CC2)c1 (centres undefined)	HCMV antiviral inconclusive, HCV inhibitor inconclusive, Pf growth 48h inconclusive
Cc1ccc(NC(=O)N2CCC(NC(=O)c3ccccc3C)CC2)cc1	none
CC(C)CCn1cnc2c(sc3nc4c(cc32)CSC(C)(C)C4)c1=O	Shiga toxin inh 42.6, HCMV antiviral -74.4, Cycloheximide cs 37.8
CC(=O)N1CCC(C(=O)N2c3ccccc3N=C(c3ccc4c(c3)OCO4)C2C(=O)NCc2ccccc2)CC1 (centres undefined)	none (no result: Shiga toxin inh, HCV inhibitor, Cycloheximide cs, Pf growth 48h, Pf growth 96h)
COc1cc(C)c(NC(=S)NCCCN2CCOCC2)cc1OC	Pf growth 48h inconclusive
CC1(C)N=C(SCC(=O)Nc2ccc(Cl)cc2)C(c2ccccc2)=N1	HCMV antiviral -80.3, HCV inhibitor inconclusive (no result: Pf growth 48h, Pf growth 96h)
CSc1ccc(C2c3[nH]c4ccccc4c3CCN2C(=O)c2cc(C)n(C)n2)cc1 (centres undefined)	Shiga toxin inh 80.8, Cycloheximide cs 34.0, Pf growth 48h inconclusive (no result: HCMV antiviral, HCV inhibitor)
O=C(NCC1CCCCC1)c1ccc(F)c(S(=O)(=O)N2CCOCC2)c1	Pf growth 48h inconclusive, Pf growth 96h 7.4µM (no result: Shiga toxin inh, Cycloheximide cs)
O=C(COc1c(Cl)cc(Cl)cc1Cl)c1ccc(Cl)cc1	Pf growth 96h 12µM
Cc1cccc2c1NC(=O)C21OCC(CO)([N+](=O)[O-])CO1 (centres undefined)	Pf growth 96h 2.62µM
C(=C/c1ccnc2nc(SC/C=C/c3ccccc3)nn12)/c1ccccc1	Pf growth 48h inconclusive, Pf growth 96h 15µM

Screening results deposited in PubChem BioAssay by National Center for Advancing Translational Sciences (NCATS).
